Data taken from ChEMBL document CHEMBL3988442, “University of Dundee, Small-Polar-MMV Screening Library” (2021).
The campaign covered roughly 38,000 compounds. About 1,200 (3.2%) showed an effect of 50% or more. The median lay at about -58%. The sample as a whole holds a higher share of strong results than the screen did.

What follows are molecules tested on Plasmodium falciparum (assay: Calibr Malaria Delayed Death Assay SOP). Settings: concentration 4.99e-06 (unit not given; other assays of the set use mol/L).
Format: functional, organism-based
Parameters: scale not given: in the data most compounds retested in dose-response had high values

Compound | Percent Effect [%]
COc1ccc(C[C@H]2CN(Cc3ccoc3)CC[C@@H]2OC)cc1.O=C(O)C(F)(F)F | 63.43
CC(C)c1nc(N2CCC(N3CCCCCC3)CC2)c2cnn(C)c2n1 | 50.67
CCc1cccc(N2CCC(NC(=O)CCNC(N)=O)CC2)c1 | -70
CC(C)N(C)Cc1cn2c(n1)CN(C(=O)c1ccc[nH]1)CC2 | -50.23
Cc1ccc(CN2CC3(CCN(C(=O)Cc4ccc(Cl)cc4)C3)C2)o1 | -2.786
CCc1ccc(CN2C[C@@H]3OCCN(c4ccnc(N(C)C)n4)[C@@H]3C2)o1.O=C(O)C(F)(F)F | 5.976
Cc1ccnc(NC(=O)c2cccc(OCc3nnnn3C)c2)c1 | -241.7
Cc1cc(F)c(S(=O)(=O)NCCCN2CCC(O)CC2)cc1F | -91.17
CN(Cc1cnn(C)c1)C(=O)C1CCCN1Cc1ccccn1 (centres undefined) | -66.14
CCN(c1ccc(C(=O)NCc2cc[nH]n2)cc1)C(C)C | 57.8
CCn1nc(C)c2nc(C)nc(NCCc3ccccc3)c21 | 35.69
CC(=O)N1CCC(C(=O)NCc2ncc(-c3ccccc3)o2)CC1 | -123.2
Cc1cc(-c2cccc3c2CCNC3)cnc1-n1cnnc1 | -23.79
CCN(CC)C(CNS(=O)(=O)NCc1ccccc1)c1ccco1 (centres undefined) | 65.52
CCN1Cc2ccccc2N(C(=O)C2CCC2)CCC1=O | -10.23
COc1ccccc1C1(CNCc2ccc(C#N)cc2)CCOCC1 | 76
Cc1c(C)n(CC(O)CN2CCCCCC2)c2c(Cl)cccc12 (centres undefined) | 50.38
Cc1nc2c(c(N3CCC(CN4CCCC4=O)CC3)n1)CCNCC2 | -95.59
O=C(NCCNc1cncc(Br)c1)c1ccc(O)cc1 | 50.22
Cc1ccc2c(c1)N(C(=O)c1c[nH]c(C)cc1=O)CC(C)O2 (centres undefined) | -44.94
CCc1nc(C)c(C(=O)N[C@@H]2c3ccccc3C[C@@H]2O)o1 | -65.76
CCn1nc2c(cc1=O)CN(CCOc1ccccc1C#N)CC2 | -106.3
CN1CCCC1CNC(=O)CCCOCc1ccccc1 (centres undefined) | -50.92
O=C(c1cnn(-c2ccccc2Cl)c1)N1CCN(CCO)CC1 | -76.86
CCCC(=O)N1CCc2c(CNS(C)(=O)=O)cncc2C1.Cl | -54.25

Compound | Percent Effect [%]
Cc1nc2c(c(NC3CCN(Cc4ccccc4)CC3)n1)CCNCC2 | 78.1
Cc1[nH]c(=O)[nH]c(=O)c1CN1CCCC(CCc2c(F)cccc2F)C1 (centres undefined) | -50.25
O=C(C1CCOC1)N1C[C@H]2CN(Cc3ccncc3)C(=O)[C@H]2C1.O=C(O)C(F)(F)F (some centres undefined) | -110.3
CCN1CCC(CNS(=O)(=O)N2CCc3ccccc3C2)C1 (centres undefined) | 54.33
Cc1nn(Cn2ccc(C(=O)N3CCCC(C)C3)n2)c(C)c1Cl (centres undefined) | -15.8
COc1ccccc1CNc1c(N2CCN(C(C)=O)CC2)c(=O)c1=O | -13.77
O=C1CNc2ncnc(Nc3cnn(Cc4cccc(F)c4)c3)c2N1 | -137.4
Cc1cnc(C(=O)N2CCCC(n3cccn3)C2)cn1 (centres undefined) | -66.69
COC(=O)NCC(=O)NCC1(c2c(F)cccc2F)CCCC1 | 68.39
O=C(O)C(F)(F)F.O=C(c1ccccn1)N1C[C@H]2CCC[C@@]2(COCC2CCOCC2)C1 | -43.42
Cc1ccc(N2CC[C@H]3CO[C@H](CN(C)Cc4ccco4)[C@H]3C2)nn1.O=C(O)C(F)(F)F.O=C(O)C(F)(F)F | -41.04
N#Cc1ccc(OC[C@]23COC[C@H]2CN(Cc2ccccn2)C3)nc1 | -50.77
Cc1nc(C)n(C2CCCN(C(=O)c3cn4cccnc4n3)C2)n1 (centres undefined) | -31.26
FC(F)(F)C1CCCn2c(CNCc3ccco3)nnc21 (centres undefined) | -67.88
O=C(COCCOc1ccccc1)NC1CCN(c2ccccn2)CC1 | -45.63
O=C(COc1ccccc1NCc1ccc(F)cc1)N1CCOCC1 | -94.22
NC(=O)c1ccc(CN2CCC(N3CCCC3)CC2)cc1 | -126.8
O=C(O)C(F)(F)F.O=C(O)C(F)(F)F.c1cncc(-c2ccc3c(c2)CCC32CCN(Cc3nccs3)CC2)c1 | 47.52
Cc1ncccc1CNCC1CCN(CC(O)c2ccccc2)CC1 (centres undefined) | 29.35
Cc1ccc(OCCNC(=O)C2CCOCC2)c(C)c1 | -53.04
CCCc1nnc(N2CCN(Cc3ccccc3OC)CC2)o1 | -122.5
O=C(Cc1noc(C(=O)NCC2CC2)n1)Nc1cccc(C(F)(F)F)c1 | 7.243
CO[C@H]1CCN(C2CCC2)[C@@H]2CN(Cc3ccncc3)C[C@H]12.O=C(O)C(F)(F)F.O=C(O)C(F)(F)F.O=C(O)C(F)(F)F | -45.55
N#Cc1cc(Cn2cnc(C3CCC3)cc2=O)ccc1F | -42.13
Cc1cccc(NC(=O)N2CC(C(=O)NC(C)C)C3(CCOCC3)C2)c1 (centres undefined) | -4.046

Compound | Percent Effect [%]
CC(C)c1n[nH]c(C(=O)Nc2ccncc2)c1Br | -170.8
NC(=O)c1ccc(N2CCCCC2)c(NC(=O)c2cc(Br)ccc2F)c1 | -77.22
O=C(COc1coc(CN2CCCCC2)cc1=O)Nc1ccccc1Cl | -97.93
CN1[C@H](Cn2cncn2)C[C@@H]2CN(Cc3ccsc3)CC[C@@H]21.O=C(O)C(F)(F)F.O=C(O)C(F)(F)F | 35.13
Clc1ccccc1-c1cc(CNc2ncnc3c2CCNCC3)no1 | 79.72
CN1CCN(c2ccc(NC(=O)c3ccoc3)c(C(F)(F)F)c2)CC1 | -45.74
CCOC(C)C(=O)N1CCN(S(C)(=O)=O)CC1 (centres undefined) | -95.85
CC(c1ccncc1)N(C)S(C)(=O)=O (centres undefined) | -81.75
CN(C)C(=O)CN1CCC2(CC1)COc1ccccc1S(=O)(=O)N(C)C2.O=C(O)C(F)(F)F | -44.68
Cc1nc2c(c(NCC(c3ccccc3C)N(C)C)n1)CCNC2 (centres undefined) | -11.95
O=C(O)C(F)(F)F.c1ccc(NC[C@@H]2CCC[C@@H]3CN(Cc4cc[nH]n4)C[C@@H]32)nc1 | -36.14
CN(C)CC1(O)CCN(C(=O)c2cnc(-c3ccccn3)nc2)C1 (centres undefined) | -83.84
Cc1cccnc1CNCC1(O)CCCN(CC(C)(C)C)C1=O (centres undefined) | -8.334
Cc1nn(C)c2ncc(NC(=O)N3CCCCCC3)cc12 | -40.12
CCOc1ccccc1-c1noc(CN2CCCC(O)C2)n1 (centres undefined) | -111.8
CC(C(=O)NC1CC1)S(=O)(=O)Cc1csc(-c2cccs2)n1 (centres undefined) | -95.03
COc1cc2nc(C)n(CC(=O)NCCC(C)C)c(=O)c2cc1OC | -84.85
CC(C)Nc1nc(N2CCCC2)nc2c1CN(S(C)(=O)=O)CC2 | 50.55
CN1CCN(C[C@H]2CC[C@@H](Cc3ccc4c(c3)OCO4)O2)CC1 | -29.46
CCc1ccc(OCCn2cccn2)cc1 | -75.63
Cc1c(CN2C[C@H](O)[C@@H](N3CCOCC3)C2)[nH]c2ccc(F)cc12 | -95.14
CCC(=O)N1CCC2(CC1)COc1ccccc1S(=O)(=O)N(C)C2 | -32.01
COc1ccc(-c2nc(CN3CCc4cnc(C)nc4C3)no2)cc1 | -21.98
Cn1ccnc1SCCNC1CCN(c2ncccn2)CC1 | -15.99
O=C(O)C(F)(F)F.O=C(c1ccncc1F)N1CC[C@@H]2CN(c3ncccn3)CCO[C@@H]2C1 | -33.14

Compound | Percent Effect [%]
COc1cccc(-c2cc(CN)ccc2F)c1F | -75.66
NS(=O)(=O)NCc1cc(-c2ccc(C(F)(F)F)cc2)n[nH]1 | -60.23
COc1ccc2c(ccn2CCC(=O)Nc2ccc(C(N)=O)cc2)c1 | -55.48
CCN1CCN(c2ccc(F)cc2C(C)NCc2ccncc2)CC1 (centres undefined) | 71.8
CC(=O)NCCCNCc1ccc(Cl)c2cccnc12 | -40.58
CCCn1nccc1C(=O)Nc1nc(C)c(C)s1 | -95.22
Cc1ccc(CN2CCC3(CC2)CCN(Cc2ccoc2)CC3)cc1.O=C(O)C(F)(F)F.O=C(O)C(F)(F)F | 92.5
CN(Cc1ccccc1O)CC1CCCN(CCc2ccc(Cl)cc2)C1 (centres undefined) | -82.77
Nc1nc2c(c(N3CCCC(CN4CCCC4=O)C3)n1)CCNCC2 (centres undefined) | -109.9
CSc1cccc(NC(=O)CCC(=O)Nc2nccs2)c1 | -6.233
CN(CCCOc1ccccc1Cl)C(=O)CN1CCCCCC1=O | -111.3
CC(NC(=O)c1ccc(Cl)cc1)c1nnc(SCC(=O)O)n1C (centres undefined) | -106.5
CC(NCCNS(=O)(=O)c1cccc(Cl)c1)C1CCOCC1 (centres undefined) | 24.26
CCN1CC2(CC1=O)CN(Cc1ccoc1)CCN(C(=O)C(C)C)C2 (centres undefined) | -77.86
Cc1noc(C)c1CN1CCCC(CN(C(=O)OC(C)(C)C)C(C)C)C1 (centres undefined) | 52.41
O=C(C1CCC1)N1CCC(=O)N(C2CC2)Cc2cc(F)ccc21 | -6.345
O=C1NCC2(CCCN(C(=O)c3c[nH]nc3C3CCCCC3)C2)O1 (centres undefined) | -117.3
CC(C)COC(=O)N1[C@@H](c2ccco2)[C@@H](CO)C[C@]12CCCCNC2=O | -86.33
Cc1nc(CCNc2nc(N(C)C)nc3c2CCCC3)cc(=O)[nH]1 | -16.34
Cc1nc(C)c(CNCC2CCCn3ccnc32)s1 (centres undefined) | -88.04
Cc1ccc(S(=O)(=O)N2CCC(O)(CN(C)C)C2)cc1 (centres undefined) | 49.75
O=C(N[C@@H]1CN(Cc2cccc(F)c2)C[C@H]1O)c1cscn1 | -187.1
CN(CCO)C[C@@H]1CN(C(=O)c2c(F)cccc2Cl)C[C@@H]1CO | -48.12
NC(=O)C1CCN(CCCNC(=O)Nc2nncs2)CC1 | -69.85
